The record followed here is PubChem BioAssay.

Assay [1] in a line: stimulators of nuclear beta-catenin in C2C12, primary screen, imaging, WNT3A-conditioned medium, mouse C2C12, NPC library (AID 1117326; in the data active means nuclear beta-catenin stimulation mostly above about 4.2%, no sharp cut-off; inactive means mostly below about 10%). The following applies: stronger effect = higher value.
A short description of assay [2]: stimulators of insulin release from INS-1E, primary screen, cell-based, 5 mM glucose, NPC library (AID 1117329;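 active means compound raises insulin release from rat beta cells at 5 mM glucose, no numeric limit stated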). The conditions noted are these: rat INS-1E insulin secretion, at 10 µM, stronger effect = higher value.
Assay [3] is described as follows: growth inhibition of GSK3B-pretreated HCT116 cells – cell-based, CellTiter-Glo, 0.2 to 20 µM (AID 1117336;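 active means compounds lowering colon cancer cell viability after pretreatment blocking the GSK3B kinase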). The following applies: HCT116 viability after GSK3B inhibitor, at 20 µM, stronger effect = higher value.
Assay [4] is described as follows: inhibition of endothelial tube formation, primary screen, imaging, VEGF stimulated, CD31 staining, tube area, NPC library (AID 1117340;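 active means compound that reduces growth-factor-driven endothelial tube area in a mixed cell culture, no cutoff stated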). The following applies: VEGF-stimulated ADSC/ECFC co-culture, at 10 µM, stronger effect = higher value.
Assay [5] is described as follows: glucagon-like peptide 1 release enhancers, primary assay, NCI-H716 cell line, NPC library (AID 1117341;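 active means compound raises GLP1 secretion from the human gut endocrine cells, with no numeric limit stated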). The following applies: NCI-H716 cells, at 10 µM, stronger effect = higher value.
Assay [6] can be described thus: HCT116 colon cancer cell growth inhibition, primary screen, CellTiter-Glo luminescence, NPC library (AID 1117342;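 active means compounds that lower survival of HCT116 colon cancer cells in the luminescence readout, no numeric limit stated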). The following applies: at 20 µM (top of the series). Background: Cellular ATP, detected with luciferase, serves as a proxy for viable cell number.
A short description of assay [7]: CellTiter-Glo luminescent readout of SW480 viability loss, NPC library primary (AID 1117343). The following applies: CellTiter-Glo luminescence; at 20 µM (top of the series) unless noted.
Assay [8] in a line: decreased DLD-1 cellular survival, CellTiter-Glo luminescent readout, NPC compound collection, primary HTS (AID 1117346;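 active means compounds that lower survival of DLD-1 colon cancer cells in the luminescence readout, no cutoff given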). The following applies: DLD-1 viability, CellTiter-Glo luminescence; at 20 µM (top of the series).
Assay [9] can be described thus: survival rescue of mitochondrial mutant cells in low glucose, primary screen, MELAS cybrids, Rieske KO mouse fibroblasts, CellTiter-Glo (AID 1508586;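 active means mean z-score across replicates of 1.96 or higher in either the MELAS or the Rieske mutant cell line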;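 further: z relative to plate mean and SD of compound and empty wells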).
Assay [10] concerns the target NAD(+) hydrolase SARM1 (Homo sapiens) (UniProt Q6SZW1). The experiment in a line: SARM1 TIR NADase inhibitors, cell lysate, NAD-Glo luminescence (AID 1508614;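 active means compound whose remaining NAD level is above about 45 nM, limit read from the data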). The following applies: SAM-TIR HEK293T lysate NADase, at 1 µM, stronger effect = higher value.
For assay [11], the target named is Mitogen-activated protein kinase 7 (Homo sapiens) (UniProt Q13164). The experiment in a line: ERK5 transactivation activators in reporter cells, primary screen, cell-based, HTS (AID 1508626;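 active means luciferase signal above three times the same-plate solvent-only control wells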;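 further: luciferase driven by Gal4-ERK5 fusion binding five Gal4 sites before minimal TATA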). The following applies: HeLa Gal4-ERK5 transactivation, 18 h, at 5 µM, stronger effect = higher value.
Where [12] appears, read: MELAS cybrid survival, CellTiter-Glo 48 h, stronger effect = higher value.
Where [13] appears, read: Rieske KO mouse fibroblast survival, CellTiter-Glo 72 h.

Activity calls are given as the source filed them.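 How the source made its calls, unless noted: active means compounds that lower viability of the colon cancer cells in the luminescence readout, with no numeric limit stated; inactive means the rest.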

NAD(+) hydrolase SARM1 (Homo sapiens), sequence (Q6SZW1 whole entry, looked up, the tested form may be a part): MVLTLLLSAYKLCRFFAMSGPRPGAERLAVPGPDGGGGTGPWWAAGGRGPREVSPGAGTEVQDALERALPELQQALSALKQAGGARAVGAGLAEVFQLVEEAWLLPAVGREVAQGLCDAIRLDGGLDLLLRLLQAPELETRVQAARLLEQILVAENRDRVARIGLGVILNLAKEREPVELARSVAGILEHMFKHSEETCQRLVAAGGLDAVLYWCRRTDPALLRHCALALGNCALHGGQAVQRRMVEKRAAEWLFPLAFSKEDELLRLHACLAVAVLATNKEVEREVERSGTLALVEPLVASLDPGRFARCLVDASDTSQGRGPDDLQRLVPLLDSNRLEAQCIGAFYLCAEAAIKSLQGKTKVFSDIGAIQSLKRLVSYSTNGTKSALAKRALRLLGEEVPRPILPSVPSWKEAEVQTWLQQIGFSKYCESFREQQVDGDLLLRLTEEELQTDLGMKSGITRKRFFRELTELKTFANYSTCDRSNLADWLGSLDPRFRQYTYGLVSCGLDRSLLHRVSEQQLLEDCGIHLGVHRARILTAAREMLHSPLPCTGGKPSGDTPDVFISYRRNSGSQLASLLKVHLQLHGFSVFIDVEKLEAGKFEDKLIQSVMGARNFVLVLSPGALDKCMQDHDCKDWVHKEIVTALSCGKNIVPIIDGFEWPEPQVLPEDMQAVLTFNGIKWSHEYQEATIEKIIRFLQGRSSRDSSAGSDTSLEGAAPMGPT
Mitogen-activated protein kinase 7 (Homo sapiens), sequence (Q13164 whole entry, looked up, the tested form may be a part): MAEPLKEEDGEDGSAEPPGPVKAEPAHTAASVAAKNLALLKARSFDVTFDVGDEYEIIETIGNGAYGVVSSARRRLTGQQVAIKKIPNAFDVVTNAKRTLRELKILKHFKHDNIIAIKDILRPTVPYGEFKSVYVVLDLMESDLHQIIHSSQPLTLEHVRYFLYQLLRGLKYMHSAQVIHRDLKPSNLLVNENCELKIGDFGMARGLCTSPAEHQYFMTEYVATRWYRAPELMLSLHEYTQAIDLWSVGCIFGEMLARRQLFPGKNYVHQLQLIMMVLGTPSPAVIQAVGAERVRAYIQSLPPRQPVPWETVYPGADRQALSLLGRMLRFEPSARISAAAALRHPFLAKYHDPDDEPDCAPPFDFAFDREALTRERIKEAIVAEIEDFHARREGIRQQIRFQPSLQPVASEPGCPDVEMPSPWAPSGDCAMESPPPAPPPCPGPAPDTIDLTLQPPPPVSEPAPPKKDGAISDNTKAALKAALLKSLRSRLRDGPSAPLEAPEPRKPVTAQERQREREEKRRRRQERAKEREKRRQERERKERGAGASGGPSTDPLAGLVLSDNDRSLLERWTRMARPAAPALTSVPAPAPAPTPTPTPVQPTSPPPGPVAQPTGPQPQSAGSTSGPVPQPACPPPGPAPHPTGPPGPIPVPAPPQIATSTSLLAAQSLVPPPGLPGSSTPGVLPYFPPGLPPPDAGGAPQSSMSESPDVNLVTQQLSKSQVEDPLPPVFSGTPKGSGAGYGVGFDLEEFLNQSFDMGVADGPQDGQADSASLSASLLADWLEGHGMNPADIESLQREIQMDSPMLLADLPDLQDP

On to `N#Cc1cc(NC(=O)C(=O)O)c(Cl)c(NC(=O)C(=O)O)c1`, for which the nuclear beta-catenin stimulation in [1] (at 10 µM) is 3.5% (inactive); in assay [1] (stimulation, at 2 µM), 1.2%. The insulin secretion stimulation in assay [2] was 2.2% (inactive). The viability decrease in assay [3] was -38.9% (inactive). In addition, in [4], the tube area decrease is -0.9% (inactive). In addition, the GLP1 secretion stimulation in assay [5] was -0.9% (inactive). In addition, in assay [6], the inhibition of viability is -4.9% (inactive). Also, the viability decrease (inhibition) in [7] was 25.7% (inactive); in [8], -16.9% (inactive). Besides, the z-score in [9] (setting [12]) is -0.414 (inactive); in assay [9] (setting [13]), -0.697.
Take `OC[C@@H](O)[C@@H](O)[C@H](O)[C@H](O)CO`: the nuclear beta-catenin stimulation in assay [1] (at 10 µM) is 0.7% (inactive); in assay [1] (stimulation, at 2 µM) it was 0.6%. For the same compound, the insulin secretion stimulation in assay [2] was -2% (inactive). The viability decrease in assay [3] was -4.45% (inactive). In addition, the tube area decrease in assay [4] is 4.3% (inactive). Also, in [5], the GLP1 secretion stimulation is 1.1% (inactive). Besides, the inhibition of viability in assay [6] is -9.6% (inactive). Also, the figures for the viability decrease (inhibition) in assay [7] and in [8] were 40.5% (inactive) and 8.25% (inactive), respectively. Further, the remaining NAD in assay [10] is 10 nM (inactive).
In the case of `COc1cc(O)c(C(=O)c2ccccc2)cc1S(=O)(=O)O`, the nuclear beta-catenin stimulation in assay [1] (at 10 µM) was -0.8% (inactive); in assay [1] (stimulation, at 2 µM) it was 0.1%. In [2], the insulin secretion stimulation was -1.1% (inactive). Further, in assay [3], the viability decrease was -7.35% (inactive). For the same compound, the tube area decrease in assay [4] is -4.4% (inactive). Besides, the GLP1 secretion stimulation in assay [5] was -0.7% (inactive). Also, in assay [6], the inhibition of viability is -1.4% (inactive). The figures for the viability decrease (inhibition) in assay [7] and in [8] were -19.9% (inactive) and 4.15% (inactive), respectively. Besides, in assay [10], the remaining NAD is 10 nM (inactive).
Turning to `C#C[C@]1(O)CC[C@H]2[C@@H]3CCc4cc(OC5CCCC5)ccc4[C@H]3CC[C@@]21C`, the nuclear beta-catenin stimulation is 54.3% (active) in [1] (at 10 µM) and 0.5% in assay [1] (stimulation, at 2 µM). Also, the insulin secretion stimulation in assay [2] is 0.3% (inactive). Besides, in assay [3], the viability decrease was 102% (active). Moreover, the tube area decrease in assay [4] was 46.9% (active). Further, the GLP1 secretion stimulation in assay [5] was 32.5% (active). In addition, the inhibition of viability in assay [6] was 101% (active). The figures for the viability decrease (inhibition) in assay [7] and in assay [8] were 145% (active) and 105% (active), respectively. Further, in [10], the remaining NAD was 10 nM (inactive).
`Nc1c[n+](N2CCOCC2)no1`: the nuclear beta-catenin stimulation is 0.4% (inactive) in assay [1] (at 10 µM) and -0.3% in assay [1] (stimulation, at 2 µM). In assay [2], the insulin secretion stimulation was -1.7% (inactive). Moreover, the viability decrease in assay [3] is 15.5% (inactive). Also, the tube area decrease in [4] was -10.8% (inactive). For the same compound, the GLP1 secretion stimulation in assay [5] is -2.6% (inactive). The inhibition of viability in assay [6] was -13.8% (inactive). Moreover, the viability decrease (inhibition) is 66.6% (active) in [7] and 20.6% (inactive) in assay [8].
As for `CCCCC(CC)COC(=O)c1ccccc1O` (centres undefined), the nuclear beta-catenin stimulation was -0.1% (inactive) in assay [1] (at 10 µM) and -0.3% in assay [1] (stimulation, at 2 µM). Besides, in assay [2], the insulin secretion stimulation was -2% (inactive). The viability decrease in assay [3] is 9.8% (inactive). The tube area decrease in assay [4] was -7.3% (inactive). The GLP1 secretion stimulation in [5] was 1.9% (inactive). In [6], the inhibition of viability was 2.2% (inactive). Further, the viability decrease (inhibition) in assay [7] was 50.1% (active); in assay [8], 14.3% (inactive). The remaining NAD in assay [10] is 10 nM (inactive).
As to `NC(=O)C(c1ccccc1)(c1ccccc1)[C@@H]1CCN(CCc2ccc3c(c2)CCO3)C1`, the nuclear beta-catenin stimulation in [1] (at 10 µM) is 0.1% (inactive); in [1] (stimulation, at 2 µM) it was 1.7%. For the same compound, the insulin secretion stimulation in [2] was 16% (inactive). In [3], the viability decrease is -129% (inactive). Besides, the tube area decrease in assay [4] was 25.4% (inactive). For the same compound, the GLP1 secretion stimulation in assay [5] was 0.9% (inactive). Moreover, the inhibition of viability in [6] is 35.1% (inactive). For the same compound, the viability decrease (inhibition) in assay [7] was 22.8% (inactive); in assay [8], 12.4% (inactive). The z-score is -1.84 (inactive) in [9] (setting [12]) and -1.37 in [9] (setting [13]). Moreover, the remaining NAD in [10] was 10 nM (inactive). In [11], the luciferase signal was 108 AU (inactive).
For `CCOCCn1c(N2CCCN(C)CC2)nc2ccccc21`, the nuclear beta-catenin stimulation in [1] (at 10 µM) is -1.8% (inactive); in [1] (stimulation, at 2 µM), 1%. In addition, in assay [2], the insulin secretion stimulation was 4.3% (inactive). The viability decrease in assay [3] was -10.6% (inactive). The tube area decrease in [4] was 3.4% (inactive). For the same compound, the GLP1 secretion stimulation in [5] was -2.3% (inactive). The inhibition of viability in [6] is 8.5% (inactive). The viability decrease (inhibition) is 6% (inactive) in [7] and -4.3% (inactive) in assay [8]. In addition, the z-score in [9] (setting [12]) is 0.35 (inactive); in assay [9] (setting [13]) it was -0.184.
